# Test results as given in PubChem BioAssay.
# “And” between values parts separate entries of the source, which are not always exact repeats. Equal entries are not always repeated. Unmarked numbers belong to inactive results. No rule for the calls is given here.
# System: Botulinum neurotoxin type F light chain protease (Clostridium botulinum)
# Assay: Clostridium botulinum type F light chain protease inhibitors, microsphere substrate cleavage, validation (AID 588459)
# Conditions: multiplex microsphere protease substrate cleavage assay, flow cytometry; at 10 µM; hits give high values
row,Structure (SMILES),inhibition
1,O=C(c1ccccc1)N1CCN(C(=O)c2ccccc2)CC1,-0.3%
2,O=C(O)CCCc1ccccc1,-3.3%
3,CC(NC(=O)c1cccnc1)C(=O)O (stereo not given),-0.3%
4,O=C(Nc1cccc(Oc2c(F)c(F)c(F)c(F)c2F)c1)N1C[C@@H]2C[C@@H](C1)c1cccc(=O)n1C2,2.7%
5,O=C1CCc2cc(OCCCCc3nnnn3C3CCCCC3)ccc2N1,-0.2%
6,CC(=O)N1CC2(C)CN(C(C)=O)CC(C)(C1)C2,-2.3%
7,COc1cc(Cc2cnc(N)nc2N)cc(OC)c1OC,4.4% and 6.3%
8,COc1ccc(O)c(C(=O)/C=C/c2cc3ccccc3o2)c1,-0.1%
9,Cc1ccccc1C(=O)NCC(=O)O,1.1%
10,c1ccc(SSc2ccccc2)cc1,0.3%
11,O=C(CCN1CCC(c2ccccc2)C1)c1ccc2c(c1)OCCO2 (stereo not given),4.6%
12,CCc1ccc(CN(C)Cc2nc(Cc3ccccc3)no2)nc1,1.4%
13,CCCCCCCCCC(=O)OCC(O)CO (stereo not given),-3.5%
14,CC(=O)N1CCN(c2ccc(OC[C@H]3CO[C@](Cn4ccnc4)(c4ccc(Cl)cc4Cl)O3)cc2)CC1,-2.2%
15,C[C@H]1O[C@@H](O[C@H]2[C@@H](O)C[C@H](O[C@H]3[C@@H](O)C[C@H](O[C@H]4CC[C@@]5(C)[C@H](CC[C@@H]6[C@@H]5C[C@@H](O)[C@]5(C)[C@@H](C7=CC(=O)OC7)CC[C@]65O)C4)O[C@@H]3C)O[C@@H]2C)C[C@H](O)[C@@H]1O,2.7%
